Reference: the supplement of paper PMC10849652
Targets with a hit are over-represented here; the source holds about 7,900 in all. About 0.6% of all pairs of compound and target were hits.

Compound: CCCS(=O)(=O)Nc1ccc(F)c(C(=O)c2c[nH]c3ncc(-c4ccc(Cl)cc4)cc23)c1F [vemurafenib]
Assay: log2 fold change, soluble protein after heating vs DMSO (PISA); higher = thermal stabilisation; K562 cells, 10 uM, 30 min; active = over 0.2 and 3.5 SD of the protein, either way, in both replicates (recomputed)
How it was run: (§1)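 K562 cells at 2×10^6 cells/mL were treated for 30 min with 10 μM compound, and aliquots were heated for 3 min over 48°C-58°C before pooling. Extraction used PBS with 0.5% NP-40 at 4°C, and soluble protein was the supernatant after 21,000xg for 90 min, measured by TMTpro 16plex LC-MS/MS with channel sums equalised. Thermal stability values, relative to control samples and from duplicates, are log2 fold changes.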

Sequence of UniProt Q7L1V2 (Q7L1V2 whole entry, looked up): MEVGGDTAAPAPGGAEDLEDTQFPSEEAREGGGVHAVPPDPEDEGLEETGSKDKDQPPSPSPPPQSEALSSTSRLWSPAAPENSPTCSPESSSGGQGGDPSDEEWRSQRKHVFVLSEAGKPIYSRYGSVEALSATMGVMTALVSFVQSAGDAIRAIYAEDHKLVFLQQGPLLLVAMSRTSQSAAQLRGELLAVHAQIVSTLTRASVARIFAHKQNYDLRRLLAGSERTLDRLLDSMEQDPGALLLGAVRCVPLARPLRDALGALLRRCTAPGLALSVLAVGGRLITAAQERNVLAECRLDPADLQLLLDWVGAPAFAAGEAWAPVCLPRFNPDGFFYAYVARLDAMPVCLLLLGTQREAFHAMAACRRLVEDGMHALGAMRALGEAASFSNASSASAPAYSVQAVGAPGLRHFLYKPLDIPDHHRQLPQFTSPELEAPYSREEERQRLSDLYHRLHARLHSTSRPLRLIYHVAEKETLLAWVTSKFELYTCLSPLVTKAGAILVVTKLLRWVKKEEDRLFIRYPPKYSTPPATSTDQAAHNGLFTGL
Sequence of UniProt Q9BZF1 (Q9BZF1 whole entry, looked up): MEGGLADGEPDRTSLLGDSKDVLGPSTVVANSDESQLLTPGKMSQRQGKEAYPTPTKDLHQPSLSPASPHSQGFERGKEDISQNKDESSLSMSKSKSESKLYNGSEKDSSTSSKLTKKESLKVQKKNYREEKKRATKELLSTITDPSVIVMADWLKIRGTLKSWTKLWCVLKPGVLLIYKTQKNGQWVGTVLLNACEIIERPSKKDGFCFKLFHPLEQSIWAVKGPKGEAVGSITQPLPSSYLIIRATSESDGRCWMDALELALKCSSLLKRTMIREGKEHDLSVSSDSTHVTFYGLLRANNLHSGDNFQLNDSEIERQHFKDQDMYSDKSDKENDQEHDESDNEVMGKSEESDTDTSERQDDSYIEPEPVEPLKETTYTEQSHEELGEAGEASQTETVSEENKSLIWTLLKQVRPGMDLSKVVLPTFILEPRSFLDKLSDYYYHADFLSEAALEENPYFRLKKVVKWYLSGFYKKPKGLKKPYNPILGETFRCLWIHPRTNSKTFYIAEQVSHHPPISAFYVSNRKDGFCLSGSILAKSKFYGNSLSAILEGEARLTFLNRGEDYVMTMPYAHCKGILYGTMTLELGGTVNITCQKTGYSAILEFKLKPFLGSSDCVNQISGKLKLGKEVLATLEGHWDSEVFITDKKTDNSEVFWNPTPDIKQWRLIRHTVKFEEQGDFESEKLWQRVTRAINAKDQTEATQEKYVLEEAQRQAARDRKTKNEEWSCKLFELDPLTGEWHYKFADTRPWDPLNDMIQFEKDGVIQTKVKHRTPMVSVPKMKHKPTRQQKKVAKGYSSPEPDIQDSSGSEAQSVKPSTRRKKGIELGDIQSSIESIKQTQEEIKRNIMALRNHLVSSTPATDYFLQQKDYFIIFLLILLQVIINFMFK
Sequence of UniProt P17568 (P17568 whole entry, looked up): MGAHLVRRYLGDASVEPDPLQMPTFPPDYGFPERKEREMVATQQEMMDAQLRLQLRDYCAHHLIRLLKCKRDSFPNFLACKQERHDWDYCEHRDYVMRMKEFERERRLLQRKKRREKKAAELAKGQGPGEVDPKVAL
Sequence of UniProt P19338 (P19338 whole entry, looked up): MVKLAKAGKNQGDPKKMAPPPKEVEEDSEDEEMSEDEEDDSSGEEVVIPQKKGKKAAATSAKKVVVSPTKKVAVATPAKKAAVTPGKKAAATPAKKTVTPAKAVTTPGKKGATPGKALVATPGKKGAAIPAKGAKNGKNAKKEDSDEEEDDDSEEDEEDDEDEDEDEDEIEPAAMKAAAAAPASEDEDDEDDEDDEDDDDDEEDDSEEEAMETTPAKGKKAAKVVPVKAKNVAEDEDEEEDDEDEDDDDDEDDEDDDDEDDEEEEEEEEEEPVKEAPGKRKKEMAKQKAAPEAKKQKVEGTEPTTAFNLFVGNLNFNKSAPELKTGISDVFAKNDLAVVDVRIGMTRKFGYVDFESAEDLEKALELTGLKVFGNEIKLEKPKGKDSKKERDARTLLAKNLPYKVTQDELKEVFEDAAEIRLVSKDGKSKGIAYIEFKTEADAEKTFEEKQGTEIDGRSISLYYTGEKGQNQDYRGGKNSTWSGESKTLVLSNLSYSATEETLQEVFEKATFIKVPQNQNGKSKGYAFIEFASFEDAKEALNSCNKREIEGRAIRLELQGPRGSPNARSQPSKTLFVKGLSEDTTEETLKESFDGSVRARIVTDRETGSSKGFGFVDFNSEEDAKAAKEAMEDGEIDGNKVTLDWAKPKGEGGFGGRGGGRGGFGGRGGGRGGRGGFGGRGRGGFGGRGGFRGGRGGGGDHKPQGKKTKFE
Sequence of UniProt Q8NBF2 (Q8NBF2 whole entry, looked up): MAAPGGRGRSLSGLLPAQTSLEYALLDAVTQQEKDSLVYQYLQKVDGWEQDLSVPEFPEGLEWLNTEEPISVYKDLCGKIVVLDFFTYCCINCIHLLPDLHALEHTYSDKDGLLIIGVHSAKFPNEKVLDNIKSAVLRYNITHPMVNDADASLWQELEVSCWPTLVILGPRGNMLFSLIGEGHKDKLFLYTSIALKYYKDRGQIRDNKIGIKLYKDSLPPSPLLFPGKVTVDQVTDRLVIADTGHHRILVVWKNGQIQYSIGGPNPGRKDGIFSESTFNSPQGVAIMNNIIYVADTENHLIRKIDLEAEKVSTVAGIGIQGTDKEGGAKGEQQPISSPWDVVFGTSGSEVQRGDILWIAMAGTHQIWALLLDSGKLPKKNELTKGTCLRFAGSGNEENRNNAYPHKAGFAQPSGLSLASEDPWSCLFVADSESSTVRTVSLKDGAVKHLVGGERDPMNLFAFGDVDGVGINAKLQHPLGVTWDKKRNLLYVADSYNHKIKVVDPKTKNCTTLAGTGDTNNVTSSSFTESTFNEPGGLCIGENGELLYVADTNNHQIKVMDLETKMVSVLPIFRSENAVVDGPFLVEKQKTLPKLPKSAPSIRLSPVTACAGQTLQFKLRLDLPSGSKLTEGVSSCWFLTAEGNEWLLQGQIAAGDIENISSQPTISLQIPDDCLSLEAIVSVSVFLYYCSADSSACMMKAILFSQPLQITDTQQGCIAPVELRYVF
Sequence of UniProt O00217 (O00217 whole entry, looked up): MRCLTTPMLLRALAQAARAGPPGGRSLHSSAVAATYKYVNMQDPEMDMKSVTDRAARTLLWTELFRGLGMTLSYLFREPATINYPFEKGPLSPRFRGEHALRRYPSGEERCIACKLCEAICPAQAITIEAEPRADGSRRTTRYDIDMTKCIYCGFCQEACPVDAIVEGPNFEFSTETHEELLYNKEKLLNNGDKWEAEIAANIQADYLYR
Sequence of UniProt P56556 (P56556 whole entry, looked up): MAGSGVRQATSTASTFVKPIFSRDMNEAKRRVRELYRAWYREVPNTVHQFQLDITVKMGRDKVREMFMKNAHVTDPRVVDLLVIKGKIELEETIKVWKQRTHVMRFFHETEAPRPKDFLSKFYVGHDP
Sequence of UniProt Q96RE7 (Q96RE7 whole entry, looked up): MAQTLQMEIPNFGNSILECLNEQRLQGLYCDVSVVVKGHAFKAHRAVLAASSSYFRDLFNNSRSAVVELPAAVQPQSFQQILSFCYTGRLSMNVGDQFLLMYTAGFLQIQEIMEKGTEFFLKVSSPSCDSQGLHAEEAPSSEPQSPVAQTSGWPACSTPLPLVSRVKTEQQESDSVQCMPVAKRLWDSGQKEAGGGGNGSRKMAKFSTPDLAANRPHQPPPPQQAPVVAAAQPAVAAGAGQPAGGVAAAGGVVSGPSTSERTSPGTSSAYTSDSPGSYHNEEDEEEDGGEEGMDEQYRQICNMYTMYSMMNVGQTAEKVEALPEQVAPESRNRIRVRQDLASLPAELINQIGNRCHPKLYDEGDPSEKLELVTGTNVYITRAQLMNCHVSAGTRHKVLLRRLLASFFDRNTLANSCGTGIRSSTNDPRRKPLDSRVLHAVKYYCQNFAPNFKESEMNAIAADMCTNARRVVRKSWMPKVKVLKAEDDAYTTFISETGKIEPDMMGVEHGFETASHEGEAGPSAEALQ
Sequence of UniProt Q9BV86 (Q9BV86 whole entry, looked up): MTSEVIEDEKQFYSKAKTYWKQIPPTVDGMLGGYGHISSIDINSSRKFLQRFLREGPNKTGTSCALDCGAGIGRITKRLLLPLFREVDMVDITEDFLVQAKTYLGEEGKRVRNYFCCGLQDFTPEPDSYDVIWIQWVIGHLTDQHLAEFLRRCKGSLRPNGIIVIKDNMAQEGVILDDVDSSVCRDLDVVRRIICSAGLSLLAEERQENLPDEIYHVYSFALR
Sequence of UniProt P84157 (P84157 whole entry, looked up): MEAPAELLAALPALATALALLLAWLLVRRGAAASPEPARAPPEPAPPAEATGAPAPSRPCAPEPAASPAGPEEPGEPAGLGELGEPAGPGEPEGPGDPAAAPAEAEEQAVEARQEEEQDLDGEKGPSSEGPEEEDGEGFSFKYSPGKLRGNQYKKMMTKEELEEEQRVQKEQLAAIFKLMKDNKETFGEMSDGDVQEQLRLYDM
Sequence of UniProt Q9UI09 (Q9UI09 whole entry, looked up): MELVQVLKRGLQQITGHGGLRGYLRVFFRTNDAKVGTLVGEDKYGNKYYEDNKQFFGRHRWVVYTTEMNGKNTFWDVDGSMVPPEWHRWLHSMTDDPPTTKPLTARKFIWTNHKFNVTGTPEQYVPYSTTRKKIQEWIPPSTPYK
Sequence of UniProt Q9ULX3 (Q9ULX3 whole entry, looked up): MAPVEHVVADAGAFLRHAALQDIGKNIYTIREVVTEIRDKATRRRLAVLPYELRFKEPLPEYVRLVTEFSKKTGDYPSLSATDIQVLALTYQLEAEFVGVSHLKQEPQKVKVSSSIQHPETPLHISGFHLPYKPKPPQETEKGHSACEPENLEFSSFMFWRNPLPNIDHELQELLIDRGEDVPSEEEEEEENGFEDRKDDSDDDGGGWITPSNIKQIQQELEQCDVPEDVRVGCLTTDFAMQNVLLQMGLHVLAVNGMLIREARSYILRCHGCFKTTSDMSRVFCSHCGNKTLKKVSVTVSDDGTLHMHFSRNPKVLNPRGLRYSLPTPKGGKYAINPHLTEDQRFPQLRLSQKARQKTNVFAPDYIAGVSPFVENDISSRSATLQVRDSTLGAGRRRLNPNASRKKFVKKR

log2 fold change, inactive:
NDUFA6 (UniProt P56556) 0.04
MORF4L2 (UniProt Q15014) 0.009
NOL7 (UniProt Q9UMY1) -0.14
NELFA (UniProt Q9H3P2) 0.06
NHLRC2 (UniProt Q8NBF2) -0.053
MRPS25 (UniProt P82663) -0.089
MINK1 (UniProt Q8N4C8) -0.004
OSBPL8 (UniProt Q9BZF1) 0.074
NDUFA9 (UniProt Q16795) 0.009
NTMT1 (UniProt Q9BV86) 0.062
NFATC3 (UniProt Q12968) -0.033
NAA11 (UniProt Q9BSU3) 0.145
NUDT1 (UniProt P36639) -0.004
MRPS18B (UniProt Q9Y676) -0.074
NOP56 (UniProt O00567) -0.018
MRPS15 (UniProt P82914) -0.037
MXRA7 (UniProt P84157) 0.041
NPC1 (UniProt O15118) 0.007
NUCKS1 (UniProt Q9H1E3) 0.017
NCAPG (UniProt Q9BPX3) 0.056
NDUFB7 (UniProt P17568) 0.018
NACC1 (UniProt Q96RE7) 0.154
NDUFS8 (UniProt O00217) 0.02
NCL (UniProt P19338) -0.139
NOB1 (UniProt Q9ULX3) 0.055
NDUFA12 (UniProt Q9UI09) 0.039
NBN (UniProt O60934) 0.081
NIBAN1 (UniProt Q9BZQ8) 0.046
OXSR1 (UniProt O95747) 0.037
NFYC (UniProt Q13952) -0.006
NAPG (UniProt Q99747) 0.067
NUP210 (UniProt Q8TEM1) -0.002
MRPS24 (UniProt Q96EL2) -0.065
NMT1 (UniProt P30419) -0.013
NUP205 (UniProt Q92621) 0.059
MRPL46 (UniProt Q9H2W6) -0.061
MON1B (UniProt Q7L1V2) -0.005
NFX1 (UniProt Q12986) 0.148
MRPS16 (UniProt Q9Y3D3) -0.014

Compound: CCCS(=O)(=O)Nc1ccc(F)c(C(=O)c2c[nH]c3ncc(Cl)cc23)c1F
Assay: as above
How it was run: as §1

log2 fold change, inactive:
NDUFA6 (UniProt P56556) 0.198
MORF4L2 (UniProt Q15014) 0.036
NOL7 (UniProt Q9UMY1) -0.121
NELFA (UniProt Q9H3P2) 0.097
NHLRC2 (UniProt Q8NBF2) -0.048
MRPS25 (UniProt P82663) 0.078
MINK1 (UniProt Q8N4C8) 0.024
OSBPL8 (UniProt Q9BZF1) 0.035
NDUFA9 (UniProt Q16795) 0.039
NTMT1 (UniProt Q9BV86) 0.012
NFATC3 (UniProt Q12968) 0.094
NAA11 (UniProt Q9BSU3) -0.067
NUDT1 (UniProt P36639) 0.209
MRPS18B (UniProt Q9Y676) 0
NOP56 (UniProt O00567) -0.065
MRPS15 (UniProt P82914) 0.062
MXRA7 (UniProt P84157) -0.032
NPC1 (UniProt O15118) -0.019
NUCKS1 (UniProt Q9H1E3) -0.061
NCAPG (UniProt Q9BPX3) 0.091
NDUFB7 (UniProt P17568) -0.014
NACC1 (UniProt Q96RE7) 0.064
NDUFS8 (UniProt O00217) -0.006
NCL (UniProt P19338) -0.036
NOB1 (UniProt Q9ULX3) 0.031
NDUFA12 (UniProt Q9UI09) 0.03
NBN (UniProt O60934) 0.047
NIBAN1 (UniProt Q9BZQ8) 0.083
OXSR1 (UniProt O95747) 0.038
NFYC (UniProt Q13952) -0.001
NAPG (UniProt Q99747) 0.155
NUP210 (UniProt Q8TEM1) 0.058
MRPS24 (UniProt Q96EL2) 0.057
NMT1 (UniProt P30419) 0
NUP205 (UniProt Q92621) 0.084
MRPL46 (UniProt Q9H2W6) -0.006
MON1B (UniProt Q7L1V2) 0.032
NFX1 (UniProt Q12986) -0.032
MRPS16 (UniProt Q9Y3D3) 0.062
